Activity calls are given as the source filed them. Unless noted, no rule for the calls is given here.
What was measured:
[1] = resazurin metabolic signal in HepG2 cells – cell-based, resazurin fluorescence, 24 h, PK04 Diversity Set, profiling panel (AID 1172); settings: HepG2 viability, higher = more signal
[2] = budding yeast growth changes without added modifier – OD600, strain BY4716, 24 h, basal condition, primary screen (AID 1173); settings: S. cerevisiae BY4716 growth, OD600, 24 h; higher = more signal, called active from +8 up or from −8 down
[3] = viability profiling in MM1S myeloma cells – cell-based, resazurin fluorescence, basal, 24 h, PK04 Diversity Set, profiling panel (AID 1174); settings: higher = more signal, called active from +8 up or from −8 down;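 also: MM1S multiple myeloma cell line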
[4] = target: Dihydroorotate dehydrogenase (quinone), mitochondrial (Plasmodium falciparum (isolate 3D7)) (UniProt Q08210); test: inhibition of P. falciparum DHODH – biochemical, C-terminal His tag, absorbance 600 nm, primary screen (AID 1175); settings: PfDHODH enzyme, DCIP absorbance 600 nm; higher = more signal, called active from +8 up or from −8 down;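 also: recombinant parasite enzyme with a five histidine tag at its C terminus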
[5] = inhibition of PAO1 biofilm formation – strain PAO1, LB-PBS medium, absorbance 600 nm, primary screen (AID 1176); settings: P. aeruginosa PAO1 growth/biofilm, A600, 12 h; higher = more signal
[6] = growth modulation of vineyard yeast isolate – strain RM11-1a, OD600, basal, 24 h, primary screen (AID 1177);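 also: cultures grown under basal conditions with no added stressor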; settings: S. cerevisiae RM11-1a growth, OD600, 24 h; higher = more signal, called active from +8 up or from −8 down
[7] = growth of efflux-deficient E. coli DRC39 – strain DRC39, OD650, 24 h, E. coli filamentation inducers, primary screen (AID 1178);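 also: growth measured as culture turbidity by optical density at 650 nm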; settings: E. coli DRC39 acrAB, higher = more signal, called active from +8 up or from −8 down
[8] = growth of efflux-deficient E. coli DRC39 – strain DRC39, OD650, 48 h, E. coli filamentation inducers, primary screen (AID 1179);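 also: screen aims at cell division blockers that make cells filament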; settings: E. coli DRC39 delta-acrAB growth, higher = more signal, called active from +8 up or from −8 down
[9] = viability profiling in RPMI8226 myeloma cells – cell-based, resazurin fluorescence, basal, 24 h, PK04 Diversity Set, profiling panel (AID 1180); settings: higher = more signal;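 also: RPMI8826 multiple myeloma cell line at 5000 cells per well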
[10] = target: E3 ubiquitin-protein ligase XIAP (Homo sapiens) (UniProt P98170); test: small molecules binding XIAP protein – biophysical, small-molecule microarray, fluorescence 635 nm, primary screen (AID 1181); settings: higher = more signal;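 also: score merges 667 nm emission and signal to noise over triplicate slides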
[11] = system: XIP peptide (Xip251-270) binding; test: XIP fragment 251-270 binding compounds – biochemical, small-molecule microarray, fluorescence 635/667 nm, 0.1 µg/mL protein, primary screen (AID 1182); settings: fluorescent protein binding, 635 nm, higher = more signal, called active from +8 up or from −8 down
XIP peptide (Xip251-270) = test: compounds binding XIP fragment 251-270 – biochemical, small-molecule microarray, fluorescence 635/667 nm, 0.5 µg/mL protein, primary screen (AID 1183); settings: fluorescence 635 nm, higher = more signal
[12] = blood-stage malaria parasite viability loss – strain 3D7, DAPI fluorescence, 100 nL, primary screen (AID 1184);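 also: parasites grown inside human red blood cells in medium with human serum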; settings: P. falciparum 3D7 growth, 3 d, higher = more signal
[13] = target: Homeobox protein Hox-A13 (Mus musculus) (UniProt Q62424); test: disruptors of Hoxa13 oligonucleotide interaction – biochemical, fluorescence polarization, labeled oligonucleotide, primary screen (AID 1185); settings: Hoxa13:DNA binding, 15 min, higher = more signal, called active from +8 up or from −8 down
[14] = blockers of DNA damage checkpoint Chk1 activation – imaging, HeLa, hydroxyurea, phospho-Chk1 antibody, percent positive cells, primary screen (AID 1186); settings: hydroxyurea-induced phospho-Chk1 immunofluorescence imaging, higher = more signal
[15] = blockers of DNA damage checkpoint Chk1 activation – imaging, HeLa, hydroxyurea, phospho-Chk1 nuclear intensity, primary screen (AID 1187); settings: hydroxyurea-induced phospho-Chk1 immunofluorescence imaging, higher = more signal

E3 ubiquitin-protein ligase XIAP (Homo sapiens), sequence (P98170 whole entry, looked up, the tested form may be a part): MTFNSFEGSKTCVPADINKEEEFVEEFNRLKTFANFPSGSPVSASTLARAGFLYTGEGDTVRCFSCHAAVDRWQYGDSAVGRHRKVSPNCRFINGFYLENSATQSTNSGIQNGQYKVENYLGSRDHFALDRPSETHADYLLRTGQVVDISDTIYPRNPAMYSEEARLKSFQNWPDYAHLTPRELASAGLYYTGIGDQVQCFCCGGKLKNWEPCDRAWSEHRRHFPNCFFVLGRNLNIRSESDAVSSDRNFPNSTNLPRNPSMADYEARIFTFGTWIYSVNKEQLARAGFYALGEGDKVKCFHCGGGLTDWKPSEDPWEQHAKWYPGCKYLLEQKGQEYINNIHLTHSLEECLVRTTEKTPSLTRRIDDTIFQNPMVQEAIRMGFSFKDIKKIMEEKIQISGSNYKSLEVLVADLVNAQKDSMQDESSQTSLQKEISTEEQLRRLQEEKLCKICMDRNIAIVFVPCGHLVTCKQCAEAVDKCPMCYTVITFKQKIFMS
Homeobox protein Hox-A13 (Mus musculus), sequence (Q62424 whole entry, looked up): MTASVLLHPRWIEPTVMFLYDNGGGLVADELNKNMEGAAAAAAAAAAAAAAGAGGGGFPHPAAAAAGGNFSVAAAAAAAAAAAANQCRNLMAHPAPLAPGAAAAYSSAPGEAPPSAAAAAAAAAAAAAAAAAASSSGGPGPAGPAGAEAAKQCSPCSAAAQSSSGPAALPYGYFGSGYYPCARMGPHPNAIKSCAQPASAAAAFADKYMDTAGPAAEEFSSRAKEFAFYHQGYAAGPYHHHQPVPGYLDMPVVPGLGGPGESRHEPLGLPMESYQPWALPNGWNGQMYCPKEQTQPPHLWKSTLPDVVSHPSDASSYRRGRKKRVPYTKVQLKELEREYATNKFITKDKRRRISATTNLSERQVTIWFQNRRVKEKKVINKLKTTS
Dihydroorotate dehydrogenase (quinone), mitochondrial (Plasmodium falciparum (isolate 3D7)), sequence (Q08210 whole entry, looked up): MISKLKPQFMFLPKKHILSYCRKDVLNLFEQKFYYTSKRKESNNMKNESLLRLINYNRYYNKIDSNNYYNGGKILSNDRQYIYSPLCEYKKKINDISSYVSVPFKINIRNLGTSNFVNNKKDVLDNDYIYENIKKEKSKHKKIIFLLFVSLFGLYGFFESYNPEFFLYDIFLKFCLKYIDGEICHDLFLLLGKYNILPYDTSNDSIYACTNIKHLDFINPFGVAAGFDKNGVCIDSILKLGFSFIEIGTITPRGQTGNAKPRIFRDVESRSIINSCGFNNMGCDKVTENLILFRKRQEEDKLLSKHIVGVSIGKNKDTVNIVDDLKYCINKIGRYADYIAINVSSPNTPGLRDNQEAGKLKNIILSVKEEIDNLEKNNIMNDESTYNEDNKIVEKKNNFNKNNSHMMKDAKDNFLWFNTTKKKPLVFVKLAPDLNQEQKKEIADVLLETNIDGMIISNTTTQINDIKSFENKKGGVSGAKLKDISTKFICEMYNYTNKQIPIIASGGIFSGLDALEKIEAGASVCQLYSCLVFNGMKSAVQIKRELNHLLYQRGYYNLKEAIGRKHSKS

Row | SMILES | z-score [1] | z-score [2] | z-score [3] | composite z-score [4] | z-score [5] | z-score [6] | z-score [7] | z-score [8] | z-score [9] | composite z-score [10] | composite z-score [11] | composite z-score (XIP peptide (Xip251-270)) | z-score [12] | z-score [13] | z-score [14] | z-score [15]
1 | OCC1C=C(/C=C/c2ccccc2)CN1Cc1ccccc1Br (configuration not stated) | 0.233 | -9.92 (active) | -0.813 (inactive) | -0.0313 (inactive) | -0.0461 (inactive) | -0.877 (inactive) | 1.79 (inactive) | 0.183 (inactive) | -0.589 | -0.122 | 1.74 (inactive) | 0.698 | -0.982 | -2.19 (inactive) | -0.449 (inactive) | -0.283 (inactive)
2 | O=C1N(CCS(=O)(=O)c2ccccc2)c2ccccc2[C@@H]2OC(c3ccc(OCCCO)cc3)=N[C@]12Cc1ccccc1 | 0.292 | -0.237 (inactive) | -3.11 (inactive) | -1.52 (inactive) | 0.755 (inactive) | 0.289 (inactive) | 1.11 (inactive) | 1.03 (inactive) | -1.95 | 0.0999 | 0.395 (inactive) | 0.639 | -2.17 | -1.41 (inactive) | -0.522 (inactive) | -0.825 (inactive)
3 | COc1ccc([Si](C)(C)[C@H]2[C@H](CCn3cc([C@H](O)c4ccccc4)nn3)O[C@@]3(C(=O)N(C)c4ccccc43)[C@@H]2C)cc1 | 0.894 | 0.0785 (inactive) | -0.722 (inactive) | -0.778 (inactive) | 0.92 (inactive) | 1.01 (inactive) | 0.445 (inactive) | 0.416 (inactive) | -0.568 | 0.393 | 0.014 (inactive) | -0.325 | -1.52 | -6.41 (inactive) | -0.179 (inactive) | 0.36 (inactive)
4 | O=C1OCCC/C=C\[C@H]2OC34C=CCN(c5ccc6ccccc6c5)C(=O)[C@H]3N(CCCCCO)C(=O)[C@@H]4C12 (some centres not stated) | 0.0877 | -0.801 (inactive) | -0.377 (inactive) | -0.338 (inactive) | -0.649 (inactive) | -0.878 (inactive) | 0.352 (inactive) | -0.005 (inactive) | 0.408 | -0.0541 | 0.0867 (inactive) | 0.0861 | 1.73 | -4.94 (inactive) | 0.715 (inactive) | -0.0708 (inactive)
5 | C=CCNC(=O)[C@@H]1[C@H]2C(=O)O[C@H](c3ccccc3)[C@H](c3ccccc3)N2[C@H](c2ccc(OCCO)cc2)[C@@]12C(=O)N(C(=O)OCCOC)c1ccc(C#CCNC(N)=O)cc12 | -1.09 | 1.04 (inactive) | -0.58 (inactive) | -0.132 (inactive) | 0.958 (inactive) | 2.78 (inactive) | 0.589 (inactive) | 0.0924 (inactive) | 0.853 | -0.16 | -0.121 (inactive) | 0.842 | -1.29 | -1.4 (inactive) | 0.111 (inactive) | 0.487 (inactive)
6 | COCCCNC(=O)[C@@]1(Cc2ccccc2)N=C(c2ccc(OCCCO)cc2)O[C@H]1c1ccccc1CN=[N+]=[N-] | -0.708 | -0.176 (inactive) | -0.78 (inactive) | -0.453 (inactive) | 0.95 (inactive) | 0.499 (inactive) | 0.0347 (inactive) | 0.134 (inactive) | -1.22 | 0.0607 | 0.596 (inactive) | 0.801 | -2.62 | -3.07 (inactive) | 0.0048 (inactive) | -0.194 (inactive)
7 | CCCCC(=C=CC[C@@H](O)c1cccc(OCCO)c1)C[C@@H](O)c1ccccn1 | 0.599 | -1.56 (inactive) | 0.0382 (inactive) | -1.42 (inactive) | 0.968 (inactive) | 0.129 (inactive) | 0.584 (inactive) | 0.493 (inactive) | 0.695 | -0.102 | 1.26 (inactive) | 0.75 | -0.12 | -5.42 (inactive) | -0.0346 (inactive) | 0.159 (inactive)
8 | C[C@H]1C2[C@H](Cc3ccccc3)NC(=O)[C@]23C(=O)NCC(=O)N2CCC[C@H]2C(=O)NC/C=C/CCC/C=C/C3[C@@H]2O[C@]12C (some centres not stated) | -1.11 | -1.17 (inactive) | -0.111 (inactive) | -0.0305 (inactive) | -0.578 (inactive) | -0.0879 (inactive) | 1.2 (inactive) | 0.601 (inactive) | 0.277 | -0.152 | -0.416 (inactive) | -0.56 | -1.48 | -3.96 (inactive) | 0.0614 (inactive) | 0.0823 (inactive)
9 | O=C1O[C@@H](c2ccccc2)[C@@H](c2ccccc2)N2[C@@H](c3ccccc3OCCO)[C@]3(C(=O)Nc4ccccc43)[C@@H](C(=O)O)[C@H]12 | -0.0985 | -2.46 (inactive) | 0.19 (inactive) | -0.487 (inactive) | 0.986 (inactive) | 0.324 (inactive) | -0.582 (inactive) | -0.76 (inactive) | 0.125 | 0.0755 | 1.14 (inactive) | 0.457 | -0.6 | -6.35 (inactive) | 0.405 (inactive) | 0.5 (inactive)
10 | COc1ccc(C(O)C2C=CC3C(=O)N(C)C(=O)C3N2NC(=O)OC(C)(C)C)c2ccccc12 (configuration not stated) | -1.78 | -1.15 (inactive) | -0.0317 (inactive) | 0.799 (inactive) | 0.503 (inactive) | 1.06 (inactive) | -0.45 (inactive) | -0.765 (inactive) | -0.993 | -0.193 | 0.661 (inactive) | 0.744 | -0.526 | -4.22 (inactive) | 0.667 (inactive) | 0.704 (inactive)
11 | O=C1OCCC=C[C@H]2OC34C=CCN(CCN5CCOCC5)C(=O)[C@H]3N(CCCCCO)C(=O)[C@@H]4C12 (some centres not stated) | -0.123 | -0.987 (inactive) | 0.673 (inactive) | 0.233 (inactive) | -0.484 (inactive) | -0.112 (inactive) | 0.298 (inactive) | 0.732 (inactive) | 0.571 | -0.0144 | 0.272 (inactive) | 0.348 | 0.124 | -5.57 (inactive) | 0.139 (inactive) | 0.357 (inactive)
12 | CC#CC(=O)Oc1ccc(Br)cc1C=CC(=O)OCC | -0.0419 | -14.7 (active) | -2.38 (inactive) | -0.632 (inactive) | 0.312 (inactive) | -10.6 (active) | -0.0142 (inactive) | -1.01 (inactive) | -3 | 1.25 | 1.17 (inactive) | -0.101 | -1.65 | -3.79 (inactive) | 0.309 (inactive) | -1.03 (inactive)
13 | CO[C@H]1O[C@H](CO)[C@@H](OC(=O)Nc2ccc(Oc3ccccc3)cc2)[C@H](OC(=O)Nc2ccc3c(c2)OCO3)[C@@H]1OC(=O)Nc1ccc2c(c1)OCO2 | -1.01 | 0.77 (inactive) | -0.949 (inactive) | 0.0357 (inactive) | 1.39 (inactive) | 2.65 (inactive) | 0.759 (inactive) | -0.0218 (inactive) | -0.793 | 0.222 | 0.23 (inactive) | 0.863 | -2.05 | -6.43 (inactive) | 0.126 (inactive) | 0.561 (inactive)
14 | COC(=O)[C@@]1(Cc2ccccc2)[C@H]2c3cc(C(=O)N(C)C)n(Cc4ccc(OC)c(OC)c4)c3C[C@H]2CN1C(=O)c1ccccc1 | -0.872 | 0.721 (inactive) | -0.799 (inactive) | -0.831 (inactive) | 0.302 (inactive) | 0.358 (inactive) | -0.874 (inactive) | -0.695 (inactive) | -2.19 | -0.289 | 0.713 (inactive) | 0.664 | -1.44 | -4.39 (inactive) | 0.639 (inactive) | 0.614 (inactive)
15 | CCCCC(O)C1C=CC2C(=O)N(C)C(=O)C2N1N1CCCCC1 (configuration not stated) | -1.12 | 1.96 (inactive) | -1.5 (inactive) | 1.23 (inactive) | 0.971 (inactive) | 1.64 (inactive) | -0.83 (inactive) | -0.412 (inactive) | -1.9 | 0.547 | 0.0433 (inactive) | 0.941 | -0.133 | -6.77 (inactive) | 0.492 (inactive) | 0.154 (inactive)
16 | C[N+](C)(C)CCCC[C@@H]1NC(=O)[C@H]2C[C@@H](C(=O)NCCCCCCNC(=O)CS)[C@@H](c3ccc(O)cc3)N2C1=O | -0.935 | 0.123 (inactive) | -0.476 (inactive) | 0.0966 (inactive) | -0.0059 (inactive) | -0.0807 (inactive) | 0.0109 (inactive) | -0.643 (inactive) | -0.862 | -0.0272 | 0.945 (inactive) | -0.502 | 0.0331 | -2.68 (inactive) | -0.888 (inactive) | -0.233 (inactive)
17 | O=C(CS)NCCCCCNC(=O)[C@H]1C[C@H]2C(=O)NCC(=O)N2[C@H]1c1cccc(OCCO)c1 | 0.942 | -0.191 (inactive) | 1.49 (inactive) | 0.258 (inactive) | -0.764 (inactive) | -0.39 (inactive) | 0.325 (inactive) | 0.261 (inactive) | 1.28 | 0.0174 | -0.109 (inactive) | 0.388 | 1.01 | -1.67 (inactive) | -0.56 (inactive) | -0.321 (inactive)

From PubChem BioAssay
